Laboratory results published in PubChem BioAssay AID1159580 (chemical genetic matrix, 2015).
The whole screen tested about 5,500 compounds, of which about 2,000 (36%) were called active. About 18% were inconclusive and are not listed. Some of the results follow. A number with no mark means an inactive call. Rule as the data show it: active = normalized growth mostly below about 0.91 (no sharp cut-off); inconclusive = no clear call, values can overlap the other calls; inactive = mostly above about 0.92.

Test: chemical genetic growth profiling, strain panel (AID 1159580);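 also: tested at 20 µM; growth read once vehicle control cultures reached saturation at 30 °C; 1 = growth at the plate median or of vehicle wells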
Details: S. cerevisiae deletion strains, growth OD
[1] = locus YAR019C, strain CDC15, stronger effect = lower value
[2] = locus YBL105C, strain PKC1, stronger effect = lower value
[3] = locus YBR135W, strain CKS1, stronger effect = lower value
[4] = locus YBR136W, strain MEC1, stronger effect = lower value
[5] = locus YBR160W, strain CDC28, stronger effect = lower value
[6] = locus YDL017W, strain CDC7, stronger effect = lower value
[7] = locus YDL028C, strain MPS1, stronger effect = lower value
[8] = locus YDL101C, strain DUN1, stronger effect = lower value
[9] = locus YDL108W, strain KIN28, stronger effect = lower value
[10] = locus YDL132W, strain cdc53, stronger effect = lower value
[11] = locus YDL214C, strain PRR2, stronger effect = lower value
[12] = locus YDR052C, strain DBF4, stronger effect = lower value
[13] = locus YDR054C, strain cdc34, stronger effect = lower value
[14] = locus YDR226W, strain ADK1, stronger effect = lower value
[15] = locus YDR477W, strain SNF1, stronger effect = lower value
[16] = locus YER123W, strain YCK3, stronger effect = lower value
[17] = locus YER133W, strain GLC7, stronger effect = lower value
[18] = locus YFL009W, strain cdc4, stronger effect = lower value
[19] = locus YFL029C, strain CAK1, stronger effect = lower value
[20] = locus YFR003C, strain YPI1, stronger effect = lower value
[21] = locus YFR019W, strain FAB1, stronger effect = lower value
[22] = locus YFR028C, strain CDC14, stronger effect = lower value
[23] = locus YGR040W, strain KSS1, stronger effect = lower value
[24] = locus YGR052W, strain FMP48, stronger effect = lower value
[25] = locus YGR092W, strain DBF2, stronger effect = lower value
[26] = locus YHR030C, strain SLT2, stronger effect = lower value
[27] = locus YHR079C, strain IRE1, stronger effect = lower value
[28] = locus YHR082C, strain KSP1, stronger effect = lower value
[29] = locus YHR205W, strain SCH9, stronger effect = lower value
[30] = locus YIL147C, strain SLN1, stronger effect = lower value
[31] = locus YJL095W, strain BCK1, stronger effect = lower value
[32] = locus YJL128C, strain PBS2, stronger effect = lower value
[33] = locus YJL157C, strain FAR1, stronger effect = lower value
[34] = locus YJR016C, strain ILV3, stronger effect = lower value
[35] = locus YJR066W, strain TOR1 (second series), stronger effect = lower value
[36] = locus YJR066W, strain TOR1, stronger effect = lower value
[37] = locus YKL048C, strain ELM1, stronger effect = lower value
[38] = locus YKL067W, strain YNK1, stronger effect = lower value
[39] = locus YKL101W, strain HSL1, stronger effect = lower value
[40] = locus YKL193C, strain SDS22, stronger effect = lower value
[41] = locus YKL203C, strain TOR2, stronger effect = lower value
[42] = locus YLR113W, strain HOG1, stronger effect = lower value
[43] = locus YLR133W, strain CKI1, stronger effect = lower value
[44] = locus YLR403W, strain SFP1, stronger effect = lower value
[45] = locus YML070W, strain DAK1, stronger effect = lower value
[46] = locus YMR001C, strain CDC5, stronger effect = lower value
[47] = locus YMR205C, strain PFK2 (second series), stronger effect = lower value
[48] = locus YMR277W, strain FCP1, stronger effect = lower value
[49] = locus YNL006W, strain LST8, stronger effect = lower value
[50] = locus YNL020C, strain ARK1, stronger effect = lower value
[51] = locus YNL161W, strain CBK1, stronger effect = lower value
[52] = locus YNL183C, strain NPR1, stronger effect = lower value
[53] = locus YNL207W, strain RIO2, stronger effect = lower value
[54] = locus YNL222W, strain SSU72, stronger effect = lower value
[55] = locus YNL307C, strain MCK1 (second series), stronger effect = lower value
[56] = locus YOL078W, strain AVO1, stronger effect = lower value
[57] = locus YOL136C, strain PFK27, stronger effect = lower value
[58] = locus YOR061W, strain CKA2, stronger effect = lower value
[59] = locus YOR119C, strain RIO1, stronger effect = lower value
[60] = locus YOR231W, strain MKK1, stronger effect = lower value
[61] = locus YOR329C, strain SCD5, stronger effect = lower value
[62] = locus YPL031C, strain PHO85, stronger effect = lower value
[63] = locus YPL153C, strain RAD53, stronger effect = lower value
[64] = locus YPL204W, strain HRR25, stronger effect = lower value
[65] = locus YPL209C, strain IPL1, stronger effect = lower value
[66] = locus YPL256C, strain CLN2, stronger effect = lower value
[67] = locus YPR025C, strain CCL1, stronger effect = lower value
[68] = locus YPR106W, strain ISR1, stronger effect = lower value
[69] = locus YPR111W, strain DBF20, stronger effect = lower value
[70] = strain NNK1, stronger effect = lower value
[71] = strain TSCII, stronger effect = lower value

`COc1ccc(-c2csc(-c3cccnc3)n2)cc1` gave a normalized growth [1] of 0.96, a normalized growth [2] of 0.966 and a normalized growth [3] of 0.957. It also gave a normalized growth [4] of 0.958, a normalized growth [5] of 0.963 and a normalized growth [6] of 0.961. It also gave a normalized growth [7] of 0.965, a normalized growth [8] of 0.951 and a normalized growth [9] of 0.958. For the same molecule, the normalized growth [10] was 0.961, the normalized growth [11] was 0.909 and the normalized growth [12] was 0.973. The normalized growth [13] was 0.945, the normalized growth [14] was 0.946 and the normalized growth [15] was 0.894. For the same molecule, the normalized growth [16] was 0.847, the normalized growth [17] was 0.888 and the normalized growth [18] was 0.954. The normalized growth [19] was 0.949, the normalized growth [20] was 0.947 and the normalized growth [21] was 0.86. The normalized growth [22] was 0.949, the normalized growth [23] was 0.858 and the normalized growth [24] was 0.993. The normalized growth [25] was 0.828, the normalized growth [26] was 0.849 (active) and the normalized growth [27] was 0.889. The normalized growth [28] was 0.954, the normalized growth [29] was 0.955 and the normalized growth [30] was 0.961. The normalized growth [31] was 0.884, the normalized growth [32] was 0.966 and the normalized growth [33] was 0.914. It also gave a normalized growth [34] of 0.955, a normalized growth [35] of 0.857 and a normalized growth [36] of 0.891. For the same molecule, the normalized growth [37] was 0.958, the normalized growth [38] was 0.912 and the normalized growth [39] was 0.928. The normalized growth [40] was 0.948, the normalized growth [41] was 0.904 and the normalized growth [42] was 1.01. For the same molecule, the normalized growth [43] was 0.915, the normalized growth [44] was 0.877 and the normalized growth [45] was 0.912. The normalized growth [46] was 0.959, the normalized growth [47] was 0.907 and the normalized growth [48] was 0.95. It also gave a normalized growth [49] of 0.968, a normalized growth [50] of 0.903 and a normalized growth [51] of 0.963. The normalized growth [52] was 0.882, the normalized growth [53] was 0.949 and the normalized growth [54] was 0.953. For the same molecule, the normalized growth [55] was 0.888, the normalized growth [56] was 0.948 and the normalized growth [57] was 0.915. The normalized growth [58] was 0.929, the normalized growth [59] was 0.948 and the normalized growth [60] was 0.906. It also gave a normalized growth [61] of 0.957, a normalized growth [62] of 0.876 and a normalized growth [63] of 0.883. It also gave a normalized growth [64] of 0.852, a normalized growth [65] of 0.963 and a normalized growth [66] of 0.901. For the same molecule, the normalized growth [67] was 0.958, the normalized growth [68] was 0.958 and the normalized growth [69] was 0.956. It also gave a normalized growth [70] of 0.957 and a normalized growth [71] of 0.952.
`CN(C)C/C=C(/c1ccc(Br)cc1)c1cccnc1` showed a normalized growth (locus YAL040C, strain CLN3, stronger effect = lower value) of 0.964, a normalized growth (locus YCL061C, strain MRC1 (second series), stronger effect = lower value) of 0.999 and a normalized growth (locus YDR363W, strain ESC2, stronger effect = lower value) of 0.984. For the same molecule, the normalized growth (locus YER002W, strain NOP16, stronger effect = lower value) was 0.992, the normalized growth (locus YMR307W, strain GAS1, stronger effect = lower value) was 1.02 and the normalized growth (locus YNL175C, strain NOP13, stronger effect = lower value) was 0.975. The normalized growth (locus YNL197C, strain WHI3, stronger effect = lower value) was 1, the normalized growth (locus YNL224C, strain SQS1, stronger effect = lower value) was 1 and the normalized growth (locus YNL322C, strain KRE1, stronger effect = lower value) was 0.926. For the same molecule, the normalized growth (locus YOR083W, strain WHI5 (second series), stronger effect = lower value) was 0.994, the normalized growth (locus YPL055C, strain LGE1, stronger effect = lower value) was 0.997 and the normalized growth (locus YPL241C, strain CIN2, stronger effect = lower value) was 0.998.
With `COc1ccc(-c2cn3cc(C)ccc3n2)cc1` the normalized growth [1] was 0.98, the normalized growth [2] was 0.975 and the normalized growth [3] was 0.97. The normalized growth [4] was 0.978, the normalized growth [5] was 0.971 and the normalized growth [6] was 0.987. For the same molecule, the normalized growth [7] was 0.986, the normalized growth [8] was 0.984 and the normalized growth [9] was 0.983. For the same molecule, the normalized growth [10] was 0.977, the normalized growth [11] was 0.97 and the normalized growth [12] was 0.985. The normalized growth [13] was 0.973, the normalized growth [14] was 0.982 and the normalized growth [15] was 0.975. For the same molecule, the normalized growth [16] was 0.953, the normalized growth [17] was 0.981 and the normalized growth [18] was 0.98. It also gave a normalized growth [19] of 0.973, a normalized growth [20] of 0.98 and a normalized growth [21] of 0.981. The normalized growth [22] was 0.975, the normalized growth [23] was 0.966 and the normalized growth [24] was 1.07. The normalized growth [25] was 0.937, the normalized growth [26] was 1.01 and the normalized growth [27] was 1.02. It also gave a normalized growth [28] of 1.04, a normalized growth [29] of 0.963 and a normalized growth [30] of 0.983. For the same molecule, the normalized growth [31] was 1.02, the normalized growth [32] was 0.943 and the normalized growth [33] was 0.968. The normalized growth [34] was 0.979, the normalized growth [35] was 0.995 and the normalized growth [36] was 1.06. The normalized growth [37] was 0.957, the normalized growth [38] was 0.976 and the normalized growth [39] was 0.961. For the same molecule, the normalized growth [40] was 0.978, the normalized growth [41] was 1.05 and the normalized growth [42] was 0.923. It also gave a normalized growth [43] of 0.956, a normalized growth [44] of 0.96 and a normalized growth [45] of 0.956. For the same molecule, the normalized growth [46] was 0.977, the normalized growth [47] was 0.973 and the normalized growth [48] was 0.979. It also gave a normalized growth [49] of 0.995, a normalized growth [50] of 0.963 and a normalized growth [51] of 0.971. For the same molecule, the normalized growth [52] was 1.02, the normalized growth [53] was 0.977 and the normalized growth [54] was 0.975. It also gave a normalized growth [55] of 0.953, a normalized growth [56] of 0.978 and a normalized growth [57] of 0.969. The normalized growth [58] was 0.973, the normalized growth [59] was 1.03 and the normalized growth [60] was 0.959. It also gave a normalized growth [61] of 0.982, a normalized growth [62] of 0.979 and a normalized growth [63] of 0.986. The normalized growth [64] was 0.992, the normalized growth [65] was 0.962 and the normalized growth [66] was 0.96. For the same molecule, the normalized growth [67] was 0.978, the normalized growth [68] was 0.971 and the normalized growth [69] was 0.954. It also gave a normalized growth [70] of 0.978 and a normalized growth [71] of 0.972.
